GLP-1R inv ag: GLP-1 receptor (human) inverse agonism. actives 1.6% (n = 410,000). AID 624417. HEK293 GLP-1R CRE-luciferase, luminescence, 24 h; GLP-1R form is constitutively active. Potency, µM (top dose mostly 38.3 µM), for the others: at the highest dose activity change, negative = inhibition, hits mostly inhibitors. P43220; further: on the % scale 0 is the no-effect control and ±100 the full control effect; nearly all actives have a fitted effect of over 55% in size
Target sequence (P43220 whole entry, looked up): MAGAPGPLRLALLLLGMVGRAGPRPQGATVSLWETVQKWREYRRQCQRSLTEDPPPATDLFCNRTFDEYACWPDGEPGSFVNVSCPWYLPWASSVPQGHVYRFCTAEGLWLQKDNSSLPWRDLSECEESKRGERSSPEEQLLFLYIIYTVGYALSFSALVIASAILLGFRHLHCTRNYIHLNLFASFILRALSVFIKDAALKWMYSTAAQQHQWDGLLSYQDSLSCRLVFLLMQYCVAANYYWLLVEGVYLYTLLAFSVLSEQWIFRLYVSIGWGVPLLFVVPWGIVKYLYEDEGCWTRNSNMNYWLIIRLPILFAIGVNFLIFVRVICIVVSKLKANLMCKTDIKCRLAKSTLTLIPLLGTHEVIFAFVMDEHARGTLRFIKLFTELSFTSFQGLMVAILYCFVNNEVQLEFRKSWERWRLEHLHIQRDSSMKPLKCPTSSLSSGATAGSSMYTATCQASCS
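HEK293 cells stably co-expressing constitutively active GLP-1R and a cAMP-responsive luciferase reporter were seeded in DMEM with 10% Nu serum, given compounds after 12 h, and incubated 24 h at 37 deg C. Luminescence was then read.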
TGFb SMAD3 inh: inhibitors of TGF-b signaling; actives 1.2% (n = 410,000); Potency, µM (doses to about 46.1 µM), without a hit: at the highest dose activity, negative = inhibition, usual class: inhibitors; HepG2 CAGA-GFP TGF-b/SMAD3 reporter, GFP fluorescence, 18 h; TGF-beta stimulated, 500 pg/mL final; further: on the % scale 0 is the no-effect control and ±100 the full control effect; nearly all actives have a fitted effect of over 65% in size
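HEPG2 CAGA-GFP, 1000 cells/well; 2 h settle, 37 C; cpd via pin tool; TGF-b 500 pg/mL final; 18 h, 37 C; GFP imaging ex488/em500-530; %Activity normalised to -TGF-b and +DMSO controls; CRC fit, curve class.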
ATXN2 expr inh: ATXN2 expression inhibition. actives 0.72% (n = 360,000). AID 1745845. Potency, µM (titrated, usually from 57 µM), without a hit: at the highest dose activity change, negative = inhibition, most hits filed as inhibitors. HEK-293 ATXN2-luciferase reporter, luminescence, 24 h; further: on the % scale 0 is the no-effect control and ±100 the full control effect; nearly all actives have a fitted effect of over 55% in size
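qHTS (up to 57 uM final) was run with 24 h compound exposure of reporter cells at 37 °C. Each well was multiplexed: SteadyGlo luminescence measured ATXN2-luciferase expression after a fluorogenic Gly-Phe-AFC viability readout (25 uM final).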
HepG2 tox: counter-screen for TGF-b inhibitors: cytotoxicity in HepG2 cells. HepG2 CAGA-GFP viability, ATP luminescence, 18 h. Potency, µM (doses to about 46.1 µM), for inactives: at the top dose activity change, negative = cytotoxicity, usual class: cytotoxic. actives 0.76% (n = 410,000)
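CellTiter-Glo luminescence gave cytotoxicity after 18 hours at 37 degrees C. The cells were HepG2 CAGA-GFP in 1% FBS DMEM, stimulated with 500 pg/mL TGF-beta after compound addition. %Activity was normalised to no-cell wells (complete cell-killing) and DMSO (no toxicity), and curves were fitted and classified.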
GLP-1R agonist: activates the human GLP-1 receptor. Potency, µM (series often up to 45.6 µM), inactives show top-dose activation, hits mostly activators. P43220. HEK293 GLP-1R CRE-luciferase, luminescence, 4-6 h; cells express a hypersensitive GLP-1R form. actives 0.007% (n = 380,000). AID 624172; further: % of control where 0% means no effect
ATXN viability: reduces viability in counter-screen for ATXN expression inhibitors. S2 cells (HEK-293 line with an ATXN2-luciferase reporter) viability, CellTiter-Fluor protease fluorescence, 24 h. Potency, µM (series often up to 56.7 µM), actives largely listed as cytotoxic. actives 0.49% (n = 400,000); further: nearly all actives have a fitted effect of over 40% in size
An asterisk follows results filed as active; i = inactive; u = inconclusive; x = not tested or not shown; [ ] = remark or other dose. A selection: hits, their analogues and other compounds. The true share with any hit is near 3.7%. The call rests on the fitted dose curve; in most records, active means well fitted curve in the direction sought with a large enough effect; inconclusive means small, poorly fitted or top-dose-only effect, or another doubt; inactive means no such curve, though single readings can be large; an effect the other way counts as inactive or inconclusive. Potency means the concentration at half of the fitted maximal effect.

SMILES	GLP-1R inv ag	TGFb SMAD3 inh	ATXN2 expr inh	HepG2 tox	GLP-1R agonist	ATXN viability
Cc1ccc(-n2c(Cc3ccccc3)nnc2SCc2nc(-c3cccs3)no2)cc1	10µM*	u	u	-42%	x	u
CC1=C(C(=O)OCc2ccccc2)N2C(=O)[C@@H](NC(=O)OCc3ccccc3)[C@H]2SC1	x	-20%	x	3%	x	x
Oc1c(CNc2ccccc2)cc(COCc2ccccc2)c2cccnc12	x	u	u	-10%	-3%	i
Cc1c(C(=O)N/N=C/c2ccc(Cl)cc2)[nH]c2ccc(Cl)cc12	u	2µM*	x	10µM*	2%	u
CCOc1ccc(C)cc1-n1nc2ccccc2n1	u	13%	u	0%	9%	i
COc1cccc2sc(Nc3nnc(-c4ccc(F)cc4)o3)nc12	u	-23%	u	13µM*	-1%	x
CCOc1ccc(N(C)S(=O)(=O)c2cc(-c3cc(C)no3)ccc2C)cc1	u	-26%	u	-16%	-1%	u
CC(C)COc1cccc(C(=O)Nc2ccc(CN3CCOCC3)cc2)c1	8.9µM*	0%	-14%	-14%	7%	i
S=C1NCCc2ccc(Cl)cc2C1c1ccccc1 (stereo not drawn)	11µM*	5%	-5%	-19%	-6%	i
CNC(=O)CN(CCN(CCN(CC(=O)[O-])CC(=O)NC)CC(=O)[O-])CC(=O)[O-].O.[Gd+3]	x	x	7%	x	x	i
Cn1c(N=Nc2ccccc2)nc2ccccc21	4.5µM*	-7%	7%	7.1µM*	-20%	i
NS(=O)(=O)c1ccc(Sc2nc3ccccc3s2)c([N+](=O)[O-])c1	u	u	u	13µM*	4%	i
O=C(NNc1nc2ccc(F)cc2s1)c1cccc(F)c1	u	13µM*	-29%[11.3 µM]	-59%	-3%	u
Cc1ccc(CNc2nc(CN3CCN(C=O)CC3)nc3ccccc23)o1	x	x	x	x	x	i
Cc1ccc2nc(-c3ccccc3F)c(Nc3ccc(Cl)cc3)n2c1	11µM*	u	x	-47%	x	x
CCc1noc(-c2ccc(N(C)Cc3ccc(OC)cc3)c([N+](=O)[O-])c2)n1	u	u	-13%	-28%	x	i
O=C(c1ccccc1Cl)n1nc(-c2cccnc2)nc1NCc1ccc(F)cc1	-3%	u	-5%	-32%	x	i
CC1=C(C(=O)N(C(C)C)C(C)C)CC(CC(=O)NC2CCCCC2)C(=O)N1Cc1ccc(C(C)(C)C)cc1 (stereo not drawn)	u	u	u	13µM*	5%	u
O=C(/C=C/c1ccccc1)CC(O)(c1ccccc1)C(F)(F)C(F)F (stereo not drawn)	u	13µM*	u	-84%	-22%	u
Cc1cccc(N2CCN(c3nc4ccc(C)cc4n4cnnc34)CC2C)c1 (stereo not drawn)	-23%	19%	-6%	-15%	x	i
O=C(C[n+]1ccc2ccccc2c1)c1ccc(F)cc1	x	u	x	-49%	x	x
Cc1ccc(CN2CCOc3ccc(CN4CCC(O)(c5cccnc5)CC4)cc3C2)cc1	x	x	x	x	x	i
CC(C(=O)Nc1cc(Cl)cc(Cl)c1)N1CCCC1 (stereo not drawn)	13µM*	-6%	0%	-7%	13%	i
C=CCOc1ccc(C2N3CC4(CC)CN2CC(CC)(C3)C4=O)cc1 (stereo not drawn)	11µM*	-2%	-10%	-11%	5%	i
COCc1oc2ccc(NS(=O)(=O)c3ccc(C)cc3)cc2c1C(=O)OC	u	-21%	x	-16%	x	x
SMILES	GLP-1R inv ag	TGFb SMAD3 inh	ATXN2 expr inh	HepG2 tox	GLP-1R agonist	ATXN viability
O=C(Nc1ccn(CCCNC2CCN(Cc3ccccc3)CC2)c(=O)n1)OCc1ccccc1	u	-1%	u	6.3µM*	3%	u
Cc1cccc2nc(CNC(=O)CN3Cc4cc(Cl)ccc4OC(C)C3)cn12 (stereo not drawn)	x	x	x	x	x	i
Cc1ccn2c(CC(C)(C)C)c(-c3ccc(F)cc3)nc2c1	7.1µM*	u	u	-69%	-4%	25µM*
CN(C)/C=N/NC(=O)c1ccccc1	42%	-3%	-11%	3%	4%	i
COc1cc2nc(Nc3cccc(C)c3)nc(N)c2cc1OC	u	u	-4%	-77%	x	u
COc1ccc(NC(=O)c2nc(S(=O)(=O)Cc3ccc(C)cc3)ncc2Cl)cc1	7%	x	x	8.9µM*	x	x
CNC(=S)N1N=C(c2ccc(OC)cc2)CC1c1ccc(Cl)cc1Cl (stereo not drawn)	u	-6%	-3%	-14%	12%	i
CCc1cc(-c2cnnn2CCc2c[nH]c3ccccc23)ccc1-c1cn(CC(C)C)nn1	-1%	-17%	-14%	-40%	28%	i
CN(C)c1ccc(Nc2nc(N)c3ccccc3n2)cc1	2µM*	-2%	5µM*	13µM*	-4%	i
O=C(c1ccc2c(c1)CCN2S(=O)(=O)c1ccccc1)N1CCN(c2cccc(Cl)c2)CC1	u	-29%	-13%	0%	x	i
CCOC(=O)c1ccc(NC2SC(=O)N(Cc3cccc(C(=O)O)c3)C2=O)cc1 (stereo not drawn)	23%	u	-6%	-3%	x	i
